ANO1 block – TMEM16A chloride channel inhibitors, primary screen, cell-based, HTS. HEK293 TMEM16A/YFP iodide influx fluorescence, ionomycin. normalized B-score (activity score, 25-100; higher = stronger inhibition) at 10 µM. AID 588511, 2011. 310,000 compounds, 1.2% hits;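 active = ratio plate-corrected score three or more library SD toward inhibition, starting fluorescence score within five deviations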;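 note: score derived from kinetic fluorescence span divided by baseline fluorescence per well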
Target sequence (Q8BHY3 whole entry, looked up): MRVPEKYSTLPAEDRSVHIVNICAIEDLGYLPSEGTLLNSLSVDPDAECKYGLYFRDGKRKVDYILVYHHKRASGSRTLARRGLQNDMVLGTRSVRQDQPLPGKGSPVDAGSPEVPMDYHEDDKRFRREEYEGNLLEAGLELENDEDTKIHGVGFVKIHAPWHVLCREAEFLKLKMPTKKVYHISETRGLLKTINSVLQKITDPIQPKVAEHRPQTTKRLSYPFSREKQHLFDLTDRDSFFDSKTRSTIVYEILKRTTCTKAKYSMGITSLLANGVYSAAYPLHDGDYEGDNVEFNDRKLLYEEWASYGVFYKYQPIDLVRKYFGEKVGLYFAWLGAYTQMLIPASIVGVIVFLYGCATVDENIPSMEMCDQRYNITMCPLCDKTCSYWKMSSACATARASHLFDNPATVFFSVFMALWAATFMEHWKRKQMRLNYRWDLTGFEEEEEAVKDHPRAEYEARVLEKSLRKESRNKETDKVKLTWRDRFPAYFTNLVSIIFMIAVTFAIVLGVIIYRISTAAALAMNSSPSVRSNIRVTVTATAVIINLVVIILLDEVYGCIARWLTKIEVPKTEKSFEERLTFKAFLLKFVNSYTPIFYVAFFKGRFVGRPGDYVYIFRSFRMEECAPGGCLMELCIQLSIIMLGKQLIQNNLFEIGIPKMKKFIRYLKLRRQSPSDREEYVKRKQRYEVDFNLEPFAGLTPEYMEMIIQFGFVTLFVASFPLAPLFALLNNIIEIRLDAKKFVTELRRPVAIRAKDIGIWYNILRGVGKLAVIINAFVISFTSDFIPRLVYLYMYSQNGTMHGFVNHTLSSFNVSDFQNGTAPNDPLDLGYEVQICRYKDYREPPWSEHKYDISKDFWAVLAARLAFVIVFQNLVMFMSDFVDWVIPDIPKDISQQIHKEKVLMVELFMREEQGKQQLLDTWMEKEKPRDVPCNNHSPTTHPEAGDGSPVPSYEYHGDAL
ANO1 activ – TMEM16A chloride channel activators or potentiators, primary screen, cell-based, HTS; Anoctamin-1 (Mus musculus), Q8BHY3; HEK293 TMEM16A/YFP-H148Q/I152L, iodide quench fluorescence; hits give low values; B-score at 10 µM; 340,000 compounds, 0.3% hits; AID 623877, 2012;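 active = fluorescence-ratio B-score plate-corrected deviation score at least 3 library SD below zero, with starting fluorescence score within 5 deviations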;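 note: channel opened by trigger with iodide after compound preincubation; score built on the fluorescence ratio of max minus min over baseline; more negative score means more quench and so TMEM16A activation or potentiation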
CHT allo act – CHT positive allosteric modulators, primary screen, cell-based, membrane potential dye, choline EC20; CHT-expressing cells; hits give high values; LV-AA mutant CHT in HEK293 cells; B-score at 10 µM; 310,000 compounds, 0.49% hits; AID 488977, 2010;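 active = initial fluorescence not abnormally high and integrated response B-score, plate-corrected, over 3 SD above library mean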
CHT inh – inhibitors of human choline transporter CHT; AID 488975, 2010; B-score at 10 µM; CHT-expressing cells, membrane potential dye, choline response; hits give low values; 310,000 compounds, 0.86% hits;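 active = B-score over 3 SD under the library average, and starting fluorescence ratio not unusually high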;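 note: choline stimulus applied at its EC90 after an EC20 pre-addition; B-score computed on integrated fluorescence ratio after choline addition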
CHT activ conf – CHT activators, confirmation, cell-based, membrane potential dye, duplicate. shares compounds with CHT allo act. CHT-expressing cells, membrane potential dye fluorescence (FDSS); % of choline EC20–EC90 response window; HEK293 expressing CHT LV-AA mutant; choline added at its EC20. activation, % at 10 µM. 2,500 compounds, 91% hits. AID 504833, 2011;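 active = primary screen active, with duplicate mean activation above negative control mean plus 3 SD, cut at about 11% in these data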
HEK293 MP dye – membrane potential response in parental HEK293 cells, counter-screen for CHT activator project, cell-based, membrane potential dye; shares compounds with CHT allo act; membrane potential dye fluorescence (FDSS); measured after EC20 choline addition; ratio readout change at 10 µM, hits read low; 2,500 compounds, 62% hits;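 active = duplicate-averaged ratio beyond 3 SD from buffer wells, up or down, though filed actives are nearly all decreases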
Each line names hits and unclear results; the compound was inactive in the other large screens (follow-up assays come after a bar, where shown). Rows were chosen to be rich in hits. Some 2.3% of all compounds tested hit in one or more screens of this group.

C#CCOCCOCCOCCNc1nc(N2CCN(C(=O)CCCCCCCCCCNC(=O)Cn3cc(CCCCCN)nn3)CC2)nc(N2CCN(C(=O)CCCCCCCCCCNC(=O)[C@@H]([C@H](C)O)n3cc(C)nn3)CC2)n1	none
S=C(NCc1ccc(Cl)cc1)NCc1ccccn1	none
C=CCn1c(SCC(=O)O)nnc1-c1cccc(Cl)c1	CHT allo act 6.6 | CHT activ conf inactive | HEK293 MP dye inactive
CCN1CCC2(CC1)C(C#N)=C(N)Oc1c2sc2nc(C)cc(C)c12	CHT allo act 6.7 | CHT activ conf 39 | HEK293 MP dye inactive
CN(C1CCCCC1)S(=O)(=O)c1ccc2c(c1)CCC(=O)N2	none (no result: ANO1 block, CHT allo act, CHT inh)
CCOc1ccc(OCCC(=O)OCC(=O)N(CC)c2c(N)n(Cc3ccccc3)c(=O)[nH]c2=O)cc1	none (no result: ANO1 block, CHT allo act, CHT inh)
O=C1OC(c2ccccc2)(c2ccc(O)cc2)c2ccccc21 (stereo not given)	none (no result: ANO1 block, CHT allo act, CHT inh)
O=C(NCc1ccc(Cl)cc1)c1ccc(CNc2c(N3CCOCC3)c(=O)c2=O)cc1	none
C/C(=N\NC(=O)c1nn(C)cc1Br)c1ccncc1	CHT allo act 7.3 | CHT activ conf 17 | HEK293 MP dye -37
Cc1onc(-c2ccccc2)c1C(=O)NC(=S)NNC(=O)c1ccncc1	none
COCCCNc1ncnc2ccc(C)cc12	none | CHT activ conf 18 | HEK293 MP dye -34
Cc1cc(OCC(=O)NCCCN2CCOCC2)c2c(C)cc(=O)oc2c1	CHT allo act 6.5 | CHT activ conf 60 | HEK293 MP dye -52
CCOc1ccc(C2/C(=C(\O)c3ccc4c(c3)OCCO4)C(=O)C(=O)N2Cc2cccnc2)cc1OCC (stereo not given)	none
Cc1ccc(-n2c(SCCN)nnc2-c2cccc(C)c2)cc1	none | CHT activ conf 17 | HEK293 MP dye inactive
CCCCCOc1ccc(Br)cc1/C(C)=N/NC1=NCCN1	CHT allo act 8.7 | CHT activ conf 55 | HEK293 MP dye inactive
CC1CC(C)CN(S(=O)(=O)c2ccc(C(=O)Nc3nnc(-c4cccs4)o3)cc2)C1 (stereo not given)	none
C=CCn1c(SCC(=O)Nc2ccc(S(N)(=O)=O)cc2)nnc1-c1cnccn1	none
Cc1cc(C)nc(/N=C(\N)Nc2ccc(S(=O)(=O)Nc3nc(C)cc(C)n3)cc2)n1	CHT allo act 8.7 (no result: ANO1 activ) | CHT activ conf 59 | HEK293 MP dye -58
CCCCn1cnc2cc(NCc3ccncc3)ccc21	none | CHT activ conf 43 | HEK293 MP dye -43
COc1ccc(N2CCN(CC(=O)c3c(C)n(C)c4ccc(OC)cc34)CC2)cc1	none
CC(C)C[C@H](NC(=O)OCC1c2ccccc2-c2ccccc21)C(=O)O	none (no result: ANO1 block, CHT allo act, CHT inh)
Brc1ccc2c(c1)OCCOCCOc1cc(Br)ccc1OCCOCCOCCO2	ANO1 block 100, CHT allo act 14 | CHT activ conf 57 | HEK293 MP dye inactive
CCOc1ccc(-n2c(=S)sc3c(=O)n(-c4ccc(F)cc4)c(SCC(=O)O)nc32)cc1	none
CCN(CC(=O)Nc1ccccc1C(F)(F)F)C(=O)CCOc1ccc(C)cc1	none | CHT activ conf inactive | HEK293 MP dye inactive
C#CCOCCOCCOCCNc1nc(N2CCN(C(=O)CCCCCCCCCCNC(=O)[C@H](CCCCN)n3cc(CCO)nn3)CC2)nc(N2CCN(C(=O)CCCCCCCCCCNC(=O)[C@H](CCCCN)n3cc(CCCC(=O)O)nn3)CC2)n1	none
O=C1CCC/C=C\C[C@@H](CC(=O)N(CCO)Cc2ccccc2)C(=O)N[C@H](c2ccccc2)CO1	none (no result: ANO1 block, CHT allo act, CHT inh)
Fc1ccc(C(c2nnnn2Cc2ccco2)N2CCN(C3CCCCC3)CC2)cc1 (stereo not given)	none | CHT activ conf 31 | HEK293 MP dye inactive
C=CCOC(=O)C1=C[C@@H](c2ccc(Br)cc2)[C@H](CCCO)[C@@H](OCC)O1	CHT allo act 6.7 | CHT activ conf 25 | HEK293 MP dye inactive
COC(=O)c1ccc(-c2nc(O)c3cnccn23)cc1	none | CHT activ conf 23 | HEK293 MP dye -37
Oc1nc(-c2ccc(Cl)cc2)n2ccncc12	none
CC(=O)Nc1ccc2c(c1)Cc1c(F)cccc1-2	none (no result: ANO1 block, CHT allo act, CHT inh)
COc1ccc2c(c1)c(C(=O)CN1CCCCC1)c(C)n2C	none | CHT activ conf 44 | HEK293 MP dye -51
O=C(CCc1ccccc1)Nc1ccc(S(=O)(=O)NC2=NCCCCC2)cc1	none (no result: ANO1 block, CHT allo act, CHT inh)

Screening results deposited in PubChem by Johns Hopkins Ion Channel Center.
